Counter-ions that a name gives are not always drawn. Hit rate of the full screen: of about 1,700 compounds, about 15 (0.9%) showed activity.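 The calls were made as follows: active = infection cut by 80% or more with cell growth above 90% in both runs; inactive = the rest.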 What follows is part of a selection rich in actives, with near analogues and random picks from the rest.

The text below walks through data of the supplement of paper PMC11537057.

This assay concerns HSV-1 strain 17 YFP-ICP4 in A549. The assay is described as follows: HSV-1 infection relative to DMSO (ICP4-YFP per H2B-RFP signal); higher = more viral infection (less antiviral activity), active = hit call of the paper. As to conditions: 10 µM; 48 h; MOI: 0.1. How it is done: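 Selleck FDA-approved library (L1300) screened in duplicate at 10 µM on A549 H2B-mRuby cells in 384-well plates, infected with HSV-1 strain 17 YFP-ICP4 at MOI 0.1 one hour before drug addition. Imaged after 2 days at 37°C. Cell growth (H2B-RFP) and infection (ICP4-YFP) are expressed as % of DMSO-treated wells. Hits: growth >90% and infection <20% of DMSO.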
Regarding `CCNC1(C(N)=O)CCN(c2ncnc3c2nc(-c2ccccc2Cl)n3-c2ccc(Cl)cc2)CC1`, the HSV-1 infection is 105% (inactive).

In the case of `O=C1C(CC[S+]([O-])c2ccccc2)C(=O)N(c2ccccc2)N1c1ccccc1` (racemic) [(+/-)-Sulfinpyrazone], the HSV-1 infection was 111% (inactive).

For `C=CN1CCCC1=O.II` [Povidone iodine], the HSV-1 infection was 108% (inactive).

Take `CCCCCOc1ccccc1/C(=C\SC)n1ccnc1` [Neticonazole Hydrochloride]: the HSV-1 infection is 61.4% (inactive).

Turning to `CC(C)(C)C#Cc1cc(N(C(=O)[C@H]2CC[C@H](C)CC2)[C@H]2CC[C@H](O)CC2)c(C(=O)O)s1` [Lomibuvir (VX-222, VCH-222)], the HSV-1 infection is 130% (inactive).

On to `COc1cc2c(cc1OC)CN(CCc1ccc(NC(=O)c3cccc4c(=O)c5cccc(OC)c5[nH]c34)cc1)CC2`, for which the HSV-1 infection was 135% (inactive).

For the compound `COC(=O)N[C@H](C(=O)N1CC2(CC2)C[C@H]1c1nc(-c2ccc3c(c2)C(F)(F)c2cc(-c4ccc5[nH]c([C@@H]6[C@H]7CC[C@H](C7)N6C(=O)[C@@H](NC(=O)OC)C(C)C)nc5c4)ccc2-3)c[nH]1)C(C)C` [Ledipasvir (GS5885)], the HSV-1 infection is 105% (inactive).

`CCCCC[C@](C)(O)/C=C/[C@@H]1[C@@H](C/C=C\CCCC(=O)O)[C@@H](O)C[C@H]1O` [Carboprost]: the HSV-1 infection is 117% (inactive).

Turning to `Nc1ncn([C@@H]2O[C@H](CO)[C@@H](O)[C@H]2O)c(=O)n1` [Azacitidine], the HSV-1 infection is 5.54% (active).

Consider `Nc1ncn([C@H]2C[C@H](O)[C@@H](CO)O2)c(=O)n1` [Decitabine], for which the HSV-1 infection was 7.64% (active).

On to `NC(=O)c1ncn([C@@H]2O[C@H](CO)[C@@H](O)[C@H]2O)c1O` [Mizoribine], for which the HSV-1 infection is 89.7% (inactive).

On to `Nc1ccn([C@H]2CC[C@@H](CO)O2)c(=O)n1` [Zalcitabine], for which the HSV-1 infection was 98.8% (inactive).

Turning to `NC(=O)c1ncn([C@@H]2O[C@H](CO)[C@@H](O)[C@H]2O)c1N` [AICAR (Acadesine)], the HSV-1 infection was 67.6% (inactive).

Turning to `Nc1nc(Cl)nc2c1ncn2[C@H]1C[C@H](O)[C@@H](CO)O1` [Cladribine], the HSV-1 infection was 22.3% (inactive).

With `CC#CC(=O)N1CCC[C@H]1c1nc(-c2ccc(C(=O)Nc3ccccn3)cc2)c2c(N)nccn12` [Acalabrutinib (ACP-196)], the HSV-1 infection is 98.3% (inactive).

Take `CNC(=O)CN(CCN(CCN(CC(=O)[O-])CC(=O)NC)CC(=O)[O-])CC(=O)[O-].O.[Gd+3]` [Gadodiamide Hydrate]: the HSV-1 infection is 108% (inactive).

As to `COc1ccc(C[C@@H](C)NC[C@H](O)c2ccc(O)c(NC=O)c2)cc1` [Arformoterol Tartrate], the HSV-1 infection is 112% (inactive).

`Cn1cnc2c(F)c(Nc3ccc(Br)cc3Cl)c(C(=O)NOCCO)cc21` [Selumetinib (AZD6244)]: the HSV-1 infection is 52.5% (inactive).

On to `CNCc1cc(-c2ccccc2F)n(S(=O)(=O)c2cccnc2)c1` [Vonoprazan Fumarate (TAK-438)], for which the HSV-1 infection was 95.8% (inactive).

As for `CCCNS(=O)(=O)Nc1ncnc(OCCOc2ncc(Br)cn2)c1-c1ccc(Br)cc1` [Macitentan], the HSV-1 infection is 93.1% (inactive).

In the case of `C[C@@H](O)[C@H]1C(=O)N2C(C(=O)OCOC(=O)C(C)(C)C)=C(SC3CN(C4=NCCS4)C3)[C@H](C)[C@H]12` [Tebipenem Pivoxil], the HSV-1 infection is 92.2% (inactive).

For the compound `CC1CCC(C(C)C)C(O)C1` (single isomer, unassigned; (-)) [(-)-Menthol], the HSV-1 infection is 99.1% (inactive).

For the compound `C[C@H](Cn1cnc2c(N)ncnc21)OCP(=O)(O)O` [Tenofovir], the HSV-1 infection is 119% (inactive).

For `Nc1nc2c(ncn2COCCO)c(=O)[nH]1` [Aciclovir], the HSV-1 infection is 3.03% (active).

As for `Nc1ccn(C[C@@H](CO)OCP(=O)(O)O)c(=O)n1` [Cidofovir], the HSV-1 infection was 45.8% (inactive).

As to `Nc1nc2c(ncn2COC(CO)CO)c(=O)[nH]1` [Ganciclovir], the HSV-1 infection is 2.93% (active).

On to `CC(C)[C@H](N)C(=O)OCCOCn1cnc2c(=O)nc(N)[nH]c21` [Valaciclovir HCl], for which the HSV-1 infection is 4.82% (active).

On to `CC(C)[C@H](N)C(=O)OCC(CO)OCn1cnc2c(=O)[nH]c(N)nc21` (stereo not given in full) [Valganciclovir HCl], for which the HSV-1 infection was 2.02% (active).

For the compound `C=C1[C@H](CO)[C@@H](O)C[C@@H]1n1cnc2c(=O)[nH]c(N)nc21` [Entecavir], the HSV-1 infection is 7.02% (active).

On to `O=c1[nH]cnc2c1ncn2[C@@H]1O[C@H](CO)[C@@H](O)[C@H]1O` [Inosine], for which the HSV-1 infection is 82.6% (inactive).

Turning to `C=C1[C@H](CO)[C@@H](O)C[C@@H]1n1cnc2c(=O)[nH]c(N)nc21` [Entecavir Hydrate], the HSV-1 infection was 12.1% (active).

Consider `O=c1[nH]cnc2c1ncn2[C@H]1CC[C@@H](CO)O1` [Didanosine], for which the HSV-1 infection was 112% (inactive).

For the compound `N/N=c1\[nH][nH]/c(=N\N)c2ccccc12` [Dihydralazine sulphate], the HSV-1 infection is 123% (inactive).

Turning to `C1CNCCNCCNCCN1` [Cyclen], the HSV-1 infection is 105% (inactive).

With `C=C1CCN([C@H](C)[C@](O)(Cn2cncn2)c2ccc(F)cc2F)CC1` [Efinaconazole], the HSV-1 infection was 93.8% (inactive).
